SMILES strings stand for the structures. ± gives the standard deviation of the averaged measurements.

Experiment [1] relates to DLD1. In words: cell viability (CellTiter-Glo) relative to plate median (fraction of plate median); higher = more viable cells. Particulars: 5 µM; treatment time 24 h; reporter: 7TFP. The procedure, abridged:
(§1)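 Values are well luminescence normalised to the plate median, from either a firefly luciferase or a CellTiterGlo readout on parallel plates. The cells, colorectal cancer lines stably transduced with lentiviral 7TFP or TCF4/Wnt firefly luciferase reporters, were treated with library compounds at a final 5 µM for 24 h. The mean of two independent replicates is listed.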

Another experiment deals with HCT116. The description is as above. Particulars: 5 µM; treatment time 24 h; reporter: TCF4/Wnt. The procedure, abridged: as §1
The test system of experiment [2] is SW480. The description is as above. The following applies: 5 µM; treatment time 24 h; reporter: 7TFP. The procedure, abridged:
as §1

In experiment [3] the test system is DLD1. As to the kind of experiment: TCF/Wnt firefly luciferase reporter signal relative to plate median (fraction of plate median); higher = higher Wnt reporter signal. Particulars: 5 µM; treatment time 24 h; reporter: 7TFP. The procedure, abridged: as §1
The test system of experiment [4] is SW480. The experiment is described as above. The following applies: 5 µM; treatment time 24 h; reporter: 7TFP. The procedure, abridged:
as §1

For the compound `NC(=O)CC[C@H](N)C(=O)O`, the cell viability in the experiment on DLD1 [1] was found to be 1.02 ± 0.014; with HCT116, 0.923 ± 0.11; in the experiment with SW480 [2], 1.02 ± 0.069. For the same compound, the results for the “TCF/Wnt firefly luciferase reporter signal” value in the experiment with DLD1 [3] and with SW480 [4] were 1.02 ± 0.14 and 1.07 ± 0.064, respectively.

Take `O=C(NC(Cc1cc(=O)[nH]c2ccccc12)C(=O)O)c1ccc(Cl)cc1` (stereo not given): the cell viability came to 0.93 ± 0.0071 with DLD1 [1], 0.975 ± 0.026 with HCT116 and 0.931 ± 0.024 with SW480 [2]. The results for the “TCF/Wnt firefly luciferase reporter signal” value in the experiment with DLD1 [3] and in the experiment with SW480 [4] were 0.909 ± 0.064 and 0.818 ± 0.069, respectively.

On to `C[C@]12CCC[C@H](O1)c1c(cc3c(c1O)C(=O)c1c(O)cc(O)cc1C3=O)O2` [Averufin (Isoform A, Compound ID 7507)], for which the cell viability amounted to 1.01 ± 0.12 in the experiment on DLD1 [1], 1.05 ± 0.14 in the experiment with HCT116 and 1.04 ± 0.088 with SW480 [2]. The “TCF/Wnt firefly luciferase reporter signal” value in the experiment on DLD1 [3] came to 0.896 ± 0.16; with SW480 [4] it was 0.972 ± 0.083.

As for `CCCCCc1c2c(cc(O)c1C(=O)O)OC(=O)c1c(cc(OC)cc1C(=O)CCCC)O2`, the cell viability was determined as 0.958 ± 0.036 with DLD1 [1], 0.973 ± 0.14 with HCT116 and 1 ± 0.013 with SW480 [2]. Moreover, the “TCF/Wnt firefly luciferase reporter signal” value in the experiment with DLD1 [3] was 0.963 ± 0.034; in the experiment on SW480 [4], 1.05 ± 0.16.

With `CC(=O)Oc1cc(-c2coc3cc(OC(C)=O)c(OC(C)=O)c(OC(C)=O)c3c2=O)cc(OC(C)=O)c1OC(C)=O`, the cell viability with DLD1 [1] came to 1 ± 0.015; with HCT116, 1.09 ± 0.2; in the experiment on SW480 [2], 0.998 ± 0.018. The entries for the “TCF/Wnt firefly luciferase reporter signal” value in the experiment with DLD1 [3] and with SW480 [4] were 1.09 ± 0.17 and 0.95 ± 0.1, respectively.

As to `CC1(C)CC2C1CCC1(C)OC1CCC2(C)O` (stereo not given), the cell viability was found to be 0.995 ± 0.036 in the experiment with DLD1 [1], 1 ± 0.067 in the experiment on HCT116 and 0.975 ± 0.0071 with SW480 [2]. Also, the “TCF/Wnt firefly luciferase reporter signal” value was found to be 1.07 ± 0.078 with DLD1 [3] and 1 ± 0.065 in the experiment on SW480 [4].

As for `C/C=C/C=C/[C@@H]1O[C@](O)([C@H](CC)C(=O)NC/C=C/C=C(\C)[C@@H](OC)[C@@H](C)[C@@H]2O[C@H](/C=C/C=C/C=C(\C)C(=O)c3c(O)ccn(C)c3=O)[C@H](O)[C@@H]2O)C[C@H](O)C1(C)C` (single isomer, unassigned; isomere) [Heneicomycin (Isomere)], the cell viability with DLD1 [1] was determined as 0.948 ± 0.037; in the experiment on HCT116, 1.04 ± 0.14; with SW480 [2], 1.035 ± 0.0071. Further, the “TCF/Wnt firefly luciferase reporter signal” value with DLD1 [3] is 1.05 ± 0.064; in the experiment on SW480 [4] it was 1.03 ± 0.021.

As for `CO[C@H]1[C@H](O)[C@@H](O)[C@H](O)[C@H](O)[C@H]1O`, the values for the cell viability in the experiment with DLD1 [1], in the experiment on HCT116 and in the experiment on SW480 [2] were 0.981 ± 0.018, 0.953 ± 0.026 and 1.03 ± 0.014, respectively. Further, the “TCF/Wnt firefly luciferase reporter signal” value in the experiment with DLD1 [3] amounted to 1.11 ± 0.13; with SW480 [4] it was 1.1 ± 0.092.

With `COC(=O)C1=CO[C@@H](O[C@@H]2O[C@H](CO)[C@@H](O)[C@H](O)[C@H]2O)[C@@H]2[C@@H](C)[C@@H](O)C[C@H]12`, the results for the cell viability with DLD1 [1], in the experiment on HCT116 and in the experiment with SW480 [2] were 1.045 ± 0.0071, 1.02 ± 0.047 and 1.06 ± 0.035, respectively. Further, the entries for the “TCF/Wnt firefly luciferase reporter signal” value with DLD1 [3] and in the experiment on SW480 [4] were 1.01 ± 0.016 and 1.09 ± 0.064, respectively.

Take `C[C@@H]1CC[C@@]23CCC4(C)[C@@](C=CC5[C@@]6(C)CCC(=O)C(C)(C)C6CC[C@]54C)(OC2=O)C3[C@H]1C` (stereo not given in full): the cell viability in the experiment with DLD1 [1] was 0.982 ± 0.04; with HCT116, 0.991 ± 0.15; in the experiment with SW480 [2] it was 0.956 ± 0.018. The “TCF/Wnt firefly luciferase reporter signal” value with DLD1 [3] came to 0.836 ± 0.09; with SW480 [4], 0.921 ± 0.017.

On to `NC[C@H]1O[C@H](O[C@H]2[C@H](O)[C@@H](O[C@H]3O[C@H](CO)[C@@H](O)[C@H](N)[C@H]3O)[C@H](N)C[C@@H]2N)[C@H](N)[C@@H](O)[C@@H]1O`, for which the cell viability in the experiment on DLD1 [1] stood at 1.11 ± 0.028; in the experiment with HCT116, 0.997 ± 0.033; in the experiment on SW480 [2], 1.02 ± 0.052. In addition, the “TCF/Wnt firefly luciferase reporter signal” value in the experiment with DLD1 [3] is 1.03 ± 0.035; in the experiment on SW480 [4], 1.01 ± 0.021.

Consider `OCC(S)CS` (stereo not given), for which the cell viability in the experiment on DLD1 [1] was 0.884 ± 0.063; in the experiment on HCT116, 0.956 ± 0.018; with SW480 [2], 0.944 ± 0.032. The “TCF/Wnt firefly luciferase reporter signal” value with DLD1 [3] stood at 0.921 ± 0.057; in the experiment on SW480 [4] it was 0.936 ± 0.066.

For the compound `CC(C)c1ccc2c(c1)CC[C@H]1[C@](C)(CN)CCC[C@]21C`, the cell viability in the experiment on DLD1 [1] is 1.04 ± 0.028; in the experiment on HCT116, 1.07 ± 0.092; in the experiment on SW480 [2], 1.06 ± 0.028. Besides, the “TCF/Wnt firefly luciferase reporter signal” value in the experiment on DLD1 [3] came to 1.18 ± 0.071; in the experiment on SW480 [4], 1.03 ± 0.13.

Take `COc1ccccc1OCCNCC(O)COc1cccc2[nH]c3ccccc3c12` (stereo not given): the figures for the cell viability in the experiment with DLD1 [1], in the experiment on HCT116 and in the experiment on SW480 [2] were 1.05 ± 0.22, 1.06 ± 0.078 and 1.1, respectively. For the same compound, the “TCF/Wnt firefly luciferase reporter signal” value in the experiment with DLD1 [3] was determined as 1.21 ± 0.085; in the experiment with SW480 [4], 1.075 ± 0.0071.

The values are drawn from the supplement of paper PMC6522484.
